Bioassay records deposited in PubChem by several laboratories.
Only some compounds are listed: those with a hit (about 2.5% of all), similar ones and a draw of the others.
aDG glyco up: increases alpha dystroglycan glycosylation; Pro5-aDG cells, alpha-DG glycosylation AlphaScreen (IIH6); 0% Pro5, 100% B10-LARGE cell signal; activation, % at 10 µM; 360,000 compounds, 0.22% hits; AID 624168;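 active = activation of at least 8% versus controls, or a plate z-score of at least 8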;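 note: Pro5 are CHO cells carrying HIG-tagged alpha-DG that lacks glycosylation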
DYRK1A inh: blocks rat Dyrk1A kinase activity; Q63470; ADP-Glo luminescence, NFATc1 peptide; inhibition, % at 12.5 µM; 310,000 compounds, 0.43% hits; AID 504441; in the data active = inhibition above about 50%;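 note: plate controls were vehicle with enzyme for no effect and no enzyme for full effect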
HSF-1 act: increases HSF-1 driven luciferase reporter signal | 300,000 compounds, 1.7% hits | AID 504408 | activation, % at 9 µM | NIH3T3-HGL HSF-1 luciferase reporter, MG132, 8 h; 100% = twice DMSO control signal;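 active = mean replicate activation of at least 50% with a set share of replicates each reaching 50%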;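 note: 0% = median of the neutral control wells and 100% = twice that signal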
NPR1 activator: GC-A (human) enzyme activation. 370,000 compounds, 0.14% hits. activation, % at 10 µM. P16066. HEK293 GC-A cells, cGMP TR-FRET, EC30 ANP; 0% at EC30 ANP, 100% saturating ANP; in the data active = activation above about 40%
HSF1 inhib: HSF1 inhibition. NIH3T3-HGL HSE-luciferase, MG132-induced, luminescence 8 h; hits give low values. activity change, negative = inhibition, % at 7.5 µM (by protocol). 300,000 compounds, 0.77% hits;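 active = more than half of replicate wells show activity change below -50%, luminescence cut by over half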;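 note: luciferase reports HSF-1 transcriptional activity via heat shock element; 0% = median of DMSO wells and -100% = zero luminescence signal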
NPR2 activator: GC-B (human) receptor activation; P20594; HEK293-GC-B cells, CNP EC30, cGMP TR-FRET; 0% at EC30 CNP, 100% saturating CNP; activation, % at 10 µM; 370,000 compounds, 0.11% hits;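 active = activation at 10 µM reaching about 35% in either raw or pattern-adjusted values, limit read from the data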
* = called active by the depositor; · = not tested or not shown.

SMILES	aDG glyco up	DYRK1A inh	HSF-1 act	NPR1 activator	HSF1 inhib	NPR2 activator
COc1cc(/C=C/C(=O)OCC(=O)N2CCN(S(=O)(=O)c3ccc(C)cc3C)CC2)ccc1O	0.0	1.0	7.2	1.2	-1.0	0.3
O=C1c2ccccc2NC(c2cccc(F)c2)N1Cc1ccco1 (stereo unspecified)	0.3	3.2	37.6	-8.4	30.8	-6.1
COc1ccc2[nH]c3c(N4CCc5ccccc5C4)ncnc3c2c1	0.3	9.4	64.5*	14.4	71.4	23.4
Cc1ccccc1Nc1nc(N)nc(CSc2nncn2C)n1	-0.1	·	15.8	2.8	-6.6	4.2
COc1ccc2c(c1)CCc1c(C(=O)NCC(C)C)noc1-2	0.1	-0.8	58.1*	-0.3	33.8	-0.3
CCOc1ccc2c(c1)[N+](C)(C)C(C)(C)C=C2C	-0.3	-4.9	-83.5	0.6	-79.9*	2.5
O=C(N/N=C/c1sc(=O)n(-c2ccccc2)c1Cl)c1ccccc1	0.1	1.6	66.1*	2.0	34.9	1.0
Cc1nc(SCC(=O)NCC2CCCO2)[nH]c(=O)c1C (stereo unspecified)	0.2	-2.5	-66.6	3.0	-55.9*	0.7
COc1ccc(NC(=O)NNC(=O)c2ccc(-c3ccccc3)cc2)c(OC)c1	0.3	-1.2	-31.0	0.8	-22.7	-4.5
C[C@@H]1C(NC(=O)c2ccccc2)CC2CC1C2(C)C (stereo partly specified)	0.0	-2.9	73.4*	-1.9	20.9	1.4
Cc1ccc(NC(=O)c2nc[nH]c2C(=O)NCc2ccccc2)cc1	0.2	0.2	·	0.9	·	-2.1
CC(=O)Oc1ccc2cc(-c3nc4ccccc4n3C)c(=O)oc2c1	-0.2	-4.1	9.0	12.7	9.7	5.3
COc1ccc(-c2nnc(Nc3nc4c(OC)cccc4s3)o2)cc1	-0.3	9.7	5.7	-5.5	-3.5	-3.8
Cc1ccc(NC2c3ncccc3C(=O)N2C2CCCCC2)cc1 (stereo unspecified)	0.1	1.0	66.7*	-18.1	33.7	-10.3
CCc1nnc(NC(=O)CSc2ccc(-c3nc4ccc(C)cc4[nH]3)cn2)s1	0.0	0.4	68.4*	4.3	26.1	-1.6
COc1ccc(OC)c(N(CC(=O)N2CCC(C)CC2)S(=O)(=O)c2ccccc2)c1	0.2	1.3	60.4*	-22.8	19.4	-6.9
CC(C)CC(=O)N1CCN(S(C)(=O)=O)CC1	0.0	8.4	4.5	-1.7	-11.0	-6.2
CN(CC(=O)Nc1cccc(F)c1)C(=O)c1cn(-c2ccccc2)nc1-c1ccc(Cl)cc1	1.8	-0.5	·	-8.6	·	-7.0
O=C(CN(c1cccc(C(F)(F)F)c1)S(=O)(=O)c1ccc(Cl)c([N+](=O)[O-])c1)NCc1ccccc1Cl	0.8	1.1	66.3*	-27.0	36.3	-7.1
Cc1ccc(C(=O)N/C(=C\c2cn(S(=O)(=O)N(C)C)c3ccccc23)C(=O)NCCCN2CCOCC2)cc1	-0.2	-1.1	1.6	3.7	0.4	-2.2
CCCc1nnc(NC(=O)c2nc(S(=O)(=O)Cc3ccc(C)cc3)ncc2Cl)s1	-0.1	-1.1	-81.7	15.5	-80.0*	10.2
CCc1nc2ccc(C(=O)O)cc2nc1CC	-0.3	6.0	-71.3	1.3	-68.6*	-2.3
O=C(C1=C(c2ccccc2)C(=O)c2ccccc2C1=O)c1ccccc1	-1.0	0.6	81.5*	-16.6	54.7	-6.7
Oc1ccc(/C=N/Nc2ccnc3cc(Cl)ccc23)c(O)c1	0.3	19.8	99.5*	-2.1	80.8	-12.7
CCc1nc2ccc(C(=O)N3CCN(CC)CC3)cc2nc1CC	-0.1	3.6	-2.5	1.6	0.4	-2.2
Clc1ccc(OCc2nc(-c3ccncc3)no2)c(Br)c1	-0.2	6.9	85.2*	24.1	52.1	3.2
Cc1sc(NC(=O)c2ccccc2)c(C#N)c1-c1ccccc1	0.2	1.4	57.2*	-5.4	33.1	5.3
Cc1ccc(NC(=O)COC(=O)Cn2cnc3ccccc32)cc1S(=O)(=O)N(C)C	0.0	-1.5	-85.4	-1.9	-82.6*	2.8
c1ccc(CCc2ccncc2)cc1	0.0	16.9	56.1*	2.5	8.5	3.6
